Compound activity as filed in PubChem BioAssay.
Shown are actives, neighbours in structure and some others; about 11% of the full set was active somewhere.
USP28 block: human USP28 deubiquitinase inhibition; purified USP28, Ub-rhodamine cleavage fluorescence, 30 min; 3% of 47,000 active; inhibition, % at 25 µM
USP30 block: inhibitors of human USP30 deubiquitinase. inhibition, % at 25 µM. Q70CQ3. 5.3% of 47,000 active. purified USP30, Ub-rhodamine cleavage fluorescence
USP17 inh: blocks human USP17 ubiquitin-rhodamine cleavage | A8MUK1 | 6.5% of 47,000 active | purified USP17, Ub-rhodamine cleavage fluorescence, 3 h | inhibition, % at 50 µM
Each line names hits and unclear results; the compound was inactive in the other large screens. No stated cut-off is given here; in the data, active means inhibition above about 30%; inactive means the rest.

COc1ccc(NC(=O)Cc2ccc3ccccc3c2)c(OC)c1	none
CC(C(=O)Nc1cccc2ccccc12)(C(F)(F)F)C(F)(F)F	none
O=C(Cc1ccccc1C(=O)O)Nc1cccc2ccccc12	none
COc1ccccc1-n1ccnc(NC(=O)Nc2cccc(F)c2)c1=O	USP17 inh 46
O=C(NCc1ccc(F)cc1)c1cc([N+](=O)[O-])ccc1N1CCCCC1	none
COc1ccc(Cl)cc1NC(=O)CSc1ncnc2nc[nH]c12	USP28 block 43, USP30 block 33
CCNC(=O)c1cn(-c2ccc(S(=O)(=O)N3CCCC(C)C3)cn2)cn1 (configuration not stated)	USP17 inh 44 (no result: USP28 block, USP30 block)
Cc1cc(O)c2c3c(c(O)c4c(c13)O[C@@H](C)C4(C)C)C(=O)C2=O	USP28 block 30.6, USP17 inh 83.4
O=C(/C=C/c1ccccc1)N1C[C@@H]2OCC(=O)N(C3CCOCC3)[C@H]2C1	none
Cc1cc(C)n(CC2CN(Cc3cccc(C(N)=O)c3)CCO2)n1 (configuration not stated)	none
Cc1ccccc1NC(=O)C(C)c1c(C)n[nH]c1C (configuration not stated)	none
O=C(Nc1cc(Cl)ccc1-n1cncn1)c1ccc(S(=O)(=O)N2CCCC2)cc1	USP30 block 65.6
CC(=O)N1CCc2cc(CNS(=O)(=O)c3ccccc3)ccc21	none
COc1ccc(CCn2cnc3c4ccccc4n(C)c3c2=O)cc1	none
Cc1nc(NCc2ccccc2F)ncc1C(=O)NCc1ccccc1	USP17 inh 46
Nc1cc(CCC2CN(S(=O)(=O)c3ccccc3)CCO2)ccn1 (configuration not stated)	none
COc1cccc(NC(=O)CN2CN(c3ccccc3)c3ncccc3S2(=O)=O)c1	none
Cc1ccc(-c2nnc(SCc3noc(CCC(=O)Nc4ccccc4)n3)o2)cc1	USP30 block 40
CC(Oc1nncc2ccccc12)C(=O)Nc1ccc(S(=O)(=O)N2CCCC2)cc1 (configuration not stated)	none
Cc1ccc(S(=O)(=O)N[C@H](C(=O)N2CCC(C(=O)N[C@H](Cc3c[nH]c4ccccc34)C(=O)O)CC2)C(C)C)cc1	none
O=C(Nc1ccccc1)Nc1nccn(-c2ccc3c(c2)CCC3)c1=O	USP30 block 39, USP17 inh 30
Cc1ccc(O)c(NC(=O)CCCn2nc([N+](=O)[O-])cc2C)c1	none
CC(Nc1ccccc1Oc1ccccc1)C(=O)N1CC(=O)Nc2ccccc21 (configuration not stated)	USP28 block 36.9
Cc1c(C(=O)N2CCCN(S(=O)(=O)c3ccc(F)cc3)CC2)oc2ccc(F)cc12	none
CC1CCC(Nc2ncnc3c2CN(C2CCNC2)C(=O)CN3C)CC1 (configuration not stated)	none
Cc1ccccc1NC(=O)C1CCCN(S(=O)(=O)Cc2ccccc2)C1 (configuration not stated)	USP17 inh 31.7
CN(C)C(=O)C1(C)CCCN1C(=O)Cn1nnc2ccccc21 (configuration not stated)	none
Cc1cc(-c2cncnc2C2CCN(C(=O)c3ccc(N(C)C)cc3)CC2)on1	none
CCc1cccc(NC(=O)C2CCCN(c3cc(=O)n(C)c(=O)n3C)C2)c1 (configuration not stated)	none
COc1ccccc1Nc1ncc(C(=O)NCCc2ccc(Cl)cc2)c2ccccc12	USP17 inh 81
Cc1ccc(C(=O)N2c3ccccc3OCC2c2ccccc2)cc1 (configuration not stated)	none
O=C(NCc1ccccc1F)C1CCCN(S(=O)(=O)N2CCCCCC2)C1 (configuration not stated)	none
O=[N+]([O-])c1ccc(NCC2COc3ccccc3O2)c(S(=O)(=O)N2CCCC2)c1 (configuration not stated)	none
Cc1ccc(-n2ncc3c2ncn2nc(C(C)(C)C)nc32)cc1C	none
Cn1cc(NC(=O)Nc2cccc3ccccc23)c2ccccc21	USP17 inh 63
O=C(Nc1cccc(F)c1)Nc1ccccc1SCc1cc(=O)n2ccccc2n1	none
CC1CCN(Cc2ccncc2)Cc2nc3ccccc3n21 (configuration not stated)	none
COc1ccc(C(=O)N2CCN(c3ccc(C#N)cc3)CC2)cc1	none
COc1cc2c(=O)n(CCC(=O)NCC3CCCO3)c(=O)n(CC(=O)Nc3cccc(Cl)c3)c2cc1OC (configuration not stated)	none
Cc1cc(O)c2c3c(c(O)cc2c1)C(=O)c1c(O)cccc1C3=O	USP28 block 72.8, USP17 inh 63.2
O=C(Nc1ccc2c(c1)OCCO2)Nc1ccc2nc3n(c(=O)c2c1)CCCC3	USP28 block 68.2, USP17 inh 31.8
CN1CC[C@@H]2NS(=O)(=O)c3ccccc3O[C@H]2CC1	none (no result: USP28 block, USP30 block)
O=C(NC1CCCC1)c1ccc(-c2ccc(S(=O)(=O)NCc3ccccc3)cc2)cc1	USP30 block 41
O=C(Cc1c(F)cccc1Cl)Nc1ccc2nc3n(c(=O)c2c1)CCCC3	none (no result: USP28 block, USP30 block)
O=C(c1ccccc1)N1CCC(c2cccc(Cc3cccc(F)c3)n2)CC1	USP28 block 43.3
O=C(c1ccccc1O)N(Cc1ccco1)C1(C(=O)Nc2ccc(Br)cc2)CCCCC1	none
O=C1COc2ccc(C(=O)c3ccccc3C(=O)NC3CC3)cc2N1	none (no result: USP28 block, USP30 block)
Brc1ccc(C2(c3nnc(-c4ccc5c(c4)OCCO5)o3)CCOCC2)cc1	none
COc1cc2c(cc1OC)C(c1ccccc1)N(Cc1ccno1)CC2 (configuration not stated)	none
O=C(NCc1ccc2c(c1)OCO2)c1cc2c(s1)CCC2	USP28 block 44, USP17 inh 48
CC1(C)C[C@@H](O)[C@]2(C)CC[C@]3(C)C(=CCC4[C@@]5(C)CCC(=O)[C@](C)(CO)[C@@H]5CC[C@]43C)[C@@H]2C1 (some centres not stated)	none
COc1ccccc1Cc1cccc(C2CCN(S(=O)(=O)c3cn(C)cn3)CC2)n1	none
COc1cccc(C2CC(=O)Nc3n[nH]c(-c4ccccc4)c32)c1 (configuration not stated)	USP30 block 63, USP17 inh 68
O=C(Cn1c(=O)n(CC2CCCO2)c(=O)c2ccccc21)Nc1c(Cl)cccc1Cl (configuration not stated)	none
COCCCn1c(SCCc2ccccc2)nc2cc(OC)c(OC)cc2c1=N	USP17 inh 43
O=C(Nc1nc2ccsc2c(=O)s1)C1CCC1	none
COc1cccc(CNC(=O)CCC2=NS(=O)(=O)c3ccccc3N2)c1	none
O=c1c2nnn(-c3cccc(Cl)c3)c2ncn1Cc1nc(-c2ccc(F)cc2)no1	none
Cc1cc(C)cc(NC(=O)C2CC(=O)Nc3nc4ccccc4n32)c1 (configuration not stated)	none
CNc1nc2c(c(=O)n1-c1ccccc1)CN(C(=O)c1ccccc1)CC2	none
